# An excerpt weighted towards active compounds, which were near 9% of everything screened.
# G9a inh = G9a (human) methyltransferase inhibition; Q96KQ7; G9a H3K9 monomethylation, AlphaScreen, 2 h; Potency, µM (titrated, usually from 102 µM), inactives show top-dose activity, negative = inhibition, actives largely listed as inhibitors; 350,000 compounds, 8.8% hits; further: on the % scale 0 is the no-effect control and ±100 the full control effect; nearly all actives have a fitted effect of over 75% in size
#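 Compounds were preincubated with 20 nM G9a for 15 min, after which biotinylated H3K9 peptide (500 nM) and SAM (20 uM) started a 2 h room-temperature reaction. Monomethylated product was quantified by antibody-based AlphaScreen chemiluminescence.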
# HP1b chromo inh = inhibitors of HP1-beta chromodomain binding to methylated histone tails; Potency, µM (doses to about 114 µM), for the others: at the top dose activity change, negative = inhibition, usual class: inhibitors; P83916; AlphaScreen HP1-beta / biotin-H3K9me3 peptide binding; 390,000 compounds, 0.56% hits; further: nearly all actives have a fitted effect of over 70% in size
#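 Compound inhibition of the preformed complex between 50 nM HP1-beta and 50 nM biotinylated H3K9me3 peptide was read by AlphaScreen. Buffer was PBS pH 7.4 with 0.01% Tween-20. Incubations ran 30 min at room temperature, with 10 ug/mL donor/acceptor beads.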
# PLK1 PBD block = PLK1 (human) polo-box domain binding inhibition; P53350; 360,000 compounds, 2.8% hits; Plk1 PBD binding of FITC phosphopeptide, fluorescence polarization; Potency, µM, for inactives: max response, negative = inhibition, actives largely listed as inhibitors; further: series mostly up to about 57 µM; on the % scale 0 is the no-effect control and ±100 the full control effect; nearly all actives have a fitted effect of over 65% in size
# BAZ2B inh = blocks human BAZ2B; 360,000 compounds, 4.4% hits; AID 504333; Potency, µM (series often up to 114 µM), inactives show at the top dose activity change, negative = inhibition, hits mostly inhibitors; AlphaScreen BAZ2B-H3K14Ac peptide displacement; further: on the % scale 0 is the no-effect control and ±100 the full control effect; nearly all actives have a fitted effect of over 60% in size
#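 Protein-peptide AlphaScreen: BAZ2B 50 nM, b-H3K14Ac 50 nM, 1x PBS pH 7.4 + 0.01% Tween-20. Preincubation 30 min RT; cpd 30 min RT (top 110 uM); beads 20 min RT, light-protected.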
# JMJD2A Tudor inh = blocks the human JMJD2A Tudor domain; AlphaScreen JMJD2A-Tudor / H3K4me3 peptide binding; Potency, µM (top dose mostly 114 µM), for inactives: at the highest dose activity change, negative = inhibition, actives largely listed as inhibitors; 390,000 compounds, 4.4% hits; AID 504339; further: on the % scale 0 is the no-effect control and ±100 the full control effect; nearly all actives have a fitted effect of over 50% in size
# 12-LOX inh = inhibitors of human 12S-lipoxygenase ALOX12. P18054. purified 12hLO, xylenol orange hydroperoxide absorbance. Potency, µM (doses to about 108 µM), without a hit: top-dose activity change, negative = inhibition, hits mostly inhibitors. 580,000 compounds, 1.1% hits. AID 1671190; further: on the % scale 0 is the no-effect control and ±100 the full control effect
#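 Hydroperoxide product was detected by ferrous iron/xylenol orange as the 573 to 405 nm absorbance ratio. Arachidonic acid at 40 uM (final) was turned over for 30 min at room temperature by 150 nM human 12hLO, pH 7.0 Hepes buffer, after 15 min compound preincubation.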
# The depositor's hits bear a star; ? = inconclusive; nt = not tested or not shown; ! = a repeat was not active; [ ] = remark or other dose. The call rests on the fitted dose curve; in most records, active means well fitted curve in the direction sought with a large enough effect; inconclusive means small, poorly fitted or top-dose-only effect, or another doubt; inactive means no such curve, though single readings can be large; an effect the other way counts as inactive or inconclusive. Potency means the concentration at half of the fitted maximal effect.
SMILES,G9a inh,HP1b chromo inh,PLK1 PBD block,BAZ2B inh,JMJD2A Tudor inh,12-LOX inh
Cc1ccc2sc(NNC(=O)c3cc(-c4cccs4)nc4ccccc34)nc2c1C,32µM*,nt,nt,5%,nt,2%[57.4 µM]
O=C(CSc1ccc2nnc(-c3cccs3)n2n1)N1CCCC1,18µM*,47%,-25%,?,-3%,-1%
COc1ccccc1-n1cc(CN2CCc3onc(-c4ccc(Br)cc4)c3C2=O)nn1,nt,nt,2%,nt,nt,-15%
CCOC(=O)c1cccc(Nc2nc(C(=O)OCC)nc3ccccc23)c1,8%[59 µM],36%,nt,3%,-15%,-7%
CCOc1ccc(-c2nnc(SCC(=O)NC(C)(C)C)nc2-c2ccc(OCC)c(OC)c2)cc1OC,50µM*,14%,-16%,-15%,?,0%
COc1ccc(C(C)NC(=O)C2CCN(CCCc3ccccc3)CC2)cc1OC (stereo not drawn),nt,nt,-12%,nt,nt,4%
Cc1ccc(-c2csc3ncn(CC#N)c(=O)c23)cc1C,?,?,-8%,50µM*,50µM*,?
CCOc1ccc(C2NCCc3cc(OC)c(OC)cc32)cc1OC (stereo not drawn),-14%,44%,-7%,3%,-10%,2%
COC(=O)c1ccc(NC(=O)c2c(NCc3cccc(F)c3)sc3c2CCCC3)cc1,?,-12%,nt,-35%,?,?
O=C(N/N=C/c1c(O)ccc2ccccc12)c1ccc[n+](CCO)c1,?,27%,4%,13µM*,28µM*,-8%
O=C(O)CSc1cc(NS(=O)(=O)c2ccc(Cl)cc2)c2ccccc2c1O,4µM*,20µM*,1.3µM*,50µM*,25µM*,2.8µM*
O=C(COc1ccc(/C=N/NC(=O)c2ccncc2)cc1)Nc1cccc([N+](=O)[O-])c1,-9%[59 µM],16%,0%,-3%,-10%,-15%
O=C(NCc1ccccc1Cl)C(=O)NCC(c1ccco1)N1CCOCC1 (stereo not drawn),-1%,-10%,-10%,-11%,-8%,-9%
Cc1ccc(/C=N/N2C(=O)c3ccccc3NC2c2ccc(C)cc2)cc1 (stereo not drawn),20%[59 µM],24%,-19%,1%,-6%,-3%
CCCNc1c(N)n(-c2ccccc2)c(=O)[nH]c1=O,35µM*,14%,-7%,56µM*,?,41%
COc1ccc(OCc2nnc(SCC(N)=O)n2-c2ccccc2OC)cc1,?,26%,-2%,11%,-3%,-7%
COc1ccc(C(=S)NCS(=O)(=O)c2ccc(C)cc2)cc1,8.9µM*,-29%,19µM*,?,-27%,16µM*
CC(/C=C\c1ccccc1)=C/C(=O)O,21%,28%,5%,-10%,3%,4%
N#Cc1ccc(-c2csc(NNC(=O)c3ccccc3)n2)cc1,nt,17%,-4%,1%,-31%,0%
COC1=C(Nc2ccc(OC)cc2)C(=O)c2ccccc2C1=O,10µM*,22µM*,6%,8.9µM*,20µM*,-8%
CCOC(=O)c1c(C)[nH]c(C(=O)/C(C#N)=C/c2ccc(OC(F)F)c(OC)c2)c1C,1%[59 µM],0%,4.7µM*,-33%,-28%,-18%
Cc1ccc2cc(C#N)c(SCC(=O)N3CCCc4ccccc43)nc2c1C,8%[12.7 µM],10%,-10%,0%,-10%,-10%
Cc1nn(C)c(C)c1C(=O)N[C@@H]1CN(c2ncccn2)C[C@H]1CO,nt,nt,nt,nt,nt,-3%
CCc1cc(-c2ccc3c(c2)COc2c4ccccc4nn2-3)on1,nt,35%,-6%,nt,-33%,0%
Cc1ccccc1OC(=O)/C=C/c1ccccc1,nt,nt,nt,nt,nt,-27%
SMILES,G9a inh,HP1b chromo inh,PLK1 PBD block,BAZ2B inh,JMJD2A Tudor inh,12-LOX inh
CCCn1nnc(NC(=S)NC(=O)Cc2ccccc2)n1,32µM*,22%,-2%,-1%,-1%,?
Oc1ccc(/C=N/N2CCOCC2)c(O)c1O,4µM*,-6%,9.5µM*,nt,22µM*,66%
O=C(OCC(=O)N1CCCC1=O)c1cc(=O)c2cc(Cl)ccc2o1,nt,nt,nt,nt,nt,8%
O=C(Cc1ccccc1F)Nc1cc(S(=O)(=O)N2CCOCC2)ccc1N1CCCC1,nt,19%,-9%,nt,-13%,-4%
COc1cc(NC(=S)N2CCN(CCO)CC2)c(OC)cc1Cl,0%,42%,-7%,-7%,-1%,1%
Nn1c(-c2ccco2)n[nH]c1=S,8.9µM*,?,-10%,50µM*,7.1µM*,?
c1ccc(SCCCCNC2CCCC2)cc1,8.9µM*,-18%[57 µM],?,56µM*,3.2µM*,-28%
CCOc1nc(NC(C)C)nc(NC(C)C)n1,33%,0%,-9%,-2%,-10%,-18%
O=C(NCCC(=O)N(Cc1ccco1)Cc1cccs1)c1ccccc1Cl,1%[12.7 µM],33%,-7%,-20%,-25%,404%
Clc1ccc(-n2ncc3c(N4CCCCCC4)ncnc32)cc1,-6%[59 µM],95%,0%,26%,0%,1%
C[C@H](NC(=O)c1ccccc1Cl)C(=O)NCc1cccs1,45µM*,42%,-10%,-19%,-14%,-28%
COc1ccc(-n2c(=O)c(-c3ccc(F)cc3)nc3cnc(OC)nc32)cc1,-2%[12.7 µM],nt,nt,nt,nt,170%
CCCc1csc(N)c1C(=O)OCC,nt,nt,nt,nt,nt,7.9µM*
O=C(COC(=O)c1cn(-c2ccccc2)nc1-c1ccccc1)c1ccc([N+](=O)[O-])cc1,2.5µM*,nt,nt,?,nt,nt
CSc1nnc2c3ccccc3c3ccccc3c2n1,nt,?,21µM*,10%,?,?
COCC(=O)Nc1c(C(=O)OC)n(CCCc2ccccc2)c2ncc(NC(C)CCO)cc12 (stereo not drawn),nt,nt,nt,nt,nt,21%
CCCn1c(SCC(=O)Nc2ccccc2Cl)n[nH]c1=O,-5%[12.7 µM],22%,1%,-1%,-6%,-2%
CN(C)c1ccc(O)c2c1CC1CC3[C@@H](N(C)C)C(=O)C(C(N)=O)=C(O)[C@]3(O)C(=O)C1=C2O (stereo partly drawn),10µM*,26%,-22%,3.5µM*,-12%,?
CCC1(CC)C(=O)NC(=O)NC1=S,nt,8%,2%,nt,50µM*,-7%
CC(C)[C@H](NC(=O)c1ccccc1)C(=O)N1CCC[C@H]1C(=O)NCc1ccccc1,nt,nt,nt,nt,nt,-12%
COc1cccc(NC(=O)/C(C#N)=C\c2cn(Cc3ccc(C)cc3)c3ccccc23)c1,-2%[59 µM],40%,nt,-2%,-20%,-23%
NC(=O)c1ccc(-c2nc(-c3ccc4c(c3)OCCO4)c(-c3ccccn3)[nH]2)cc1,nt,nt,nt,nt,nt,14%[57.4 µM]
CC[n+]1c(C)cc2c(sc3ccccc32)c1C,22µM*,44%,-5%,-19%,?,?
Cc1nc2sc(C(c3ccco3)N3CCc4ccccc4C3)c(O)n2n1 (stereo not drawn),nt,-6%,?,nt,56µM*,?
COCCCn1c(=S)[nH]c2ncccc2c1=O,45µM*,32%,-3%,-30%,?,?
